# IL-1B inflam inh: blocks inflammasome-driven IL-1 beta release; AID 743279; activity change, % at 57.5 µM; THP-1 LPS/ATP IL-1B secretion, AlphaLISA, 16 h; stronger effect = lower value; 360,000 compounds, 4.7% hits; in the data active means activity change below about -50%; inconclusive means mostly about -30% to -49%
#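 THP-1 cells pretreated 1 hr with compounds (up to 57.5 uM final), then stimulated with LPS (250 ng/mL final) plus ATP (1.25 mM final); secreted IL-1B measured by AlphaLISA after 16 hr, decreased signal indicating inhibition.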
# ELG1 DNA repair: inhibitors of ELG1-dependent DNA repair in HEK293T cells; HEK293T ELG1-luciferase reporter, luminescence, 16 h; DNA damage induced by 5-fluorouridine; Potency, µM (titrated, usually from 46.1 µM), inactives show at the top dose activity change, negative = inhibition, most hits filed as inhibitors; 330,000 compounds, 2.3% hits; AID 504467; further: potency means the concentration at half of the fitted maximal effect; nearly all actives have a fitted effect of over 55% in size
#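 HEK293T cells expressing luciferase-tagged ELG1 (2,000/well) received 5-Fluorouridine plus compound or DMSO for 16 hr at 37 °C. Luciferase was read by ONE-Glo luminescence after 30 min at room temperature.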
# HT1080 IDH1KD tx: kills HT-1080 cells with IDH1 knockdown; HT-1080 IDH1 knockdown viability, ATP luminescence, 48 h; Potency, µM (series often up to 46.1 µM), for inactives: top-dose activity, negative = toxicity, most hits filed as cytotoxic; 360,000 compounds, 2% hits;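 further: potency means the concentration at half of the fitted maximal effect; 0% = DMSO wells and -100% = cell-free medium wells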
#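 Assay cells: HT-1080 with IDH1 knockdown, 750 per well, RPMI/5% FBS. Exposure: 48 h at 37 °C following 2 h pre-incubation. Read: CellTiter-Glo luminescence; fitted concentration-response, curve class assigned.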
# TDP1 cell noCPT: qHTS for Inhibitors of human tyrosyl-DNA phosphodiesterase 1 (TDP1): qHTS in cells in absence of CPT | DT40 Tdp1-/- hTDP1 cells, no CPT, ATP luminescence, 48 h | Potency, µM (highest dose often 46.2 µM), without a hit: at the highest dose activity change, negative = growth inhibition, actives largely listed as inhibitors | 420,000 compounds, 15% hits | AID 686978, 2013; further: potency means the concentration at half of the fitted maximal effect; nearly all actives have a fitted effect of over 55% in size
#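 Readout: luminescence from CellTiter-Glo after 30 min in the dark at RT. Cells: DT40 Tdp1-/- with stable hTDP1, 400/well. Exposure: compounds alone, ≥48 hr, 37 °C.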
# HT1080-NT tox: kills 2HG-producing HT-1080-NT fibrosarcoma cells; Potency, µM (titrated, usually from 46.1 µM), without a hit: at the top dose activity, negative = less viability, actives largely listed as cytotoxic; AID 686970; 360,000 compounds, 1.6% hits; HT-1080-NT fibrosarcoma viability, CellTiter-Glo ATP luminescence, 48 h;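 further: NT is the 2HG producing partner of a matched IDH1 knockdown line; potency means the concentration at half of the fitted maximal effect; 0% = DMSO-treated cells and -100% = media-only wells without cells; nearly all actives have a fitted effect of over 55% in size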
#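 HT-1080-NT fibrosarcoma cells (2HG-overproducing), 750 cells/well in RPMI with 5% FBS, dosed after 2 h and incubated 48 h at 37C. CellTiter-Glo luminescence normalized to DMSO and no-cell wells; concentration-response curves fitted and classed.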
# TDP1 cell CPT: DT40-hTDP1 cell growth loss with CPT; chicken DT40 Tdp1-/-;hTDP1 cells + 20 nM CPT, ATP luminescence, 48 h; Potency, µM (doses to about 46.2 µM), without a hit: top-dose activity change, negative = growth inhibition, usual class: inhibitors; 420,000 compounds, 12% hits; AID 686979; further: potency means the concentration at half of the fitted maximal effect; nearly all actives have a fitted effect of over 55% in size
#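 Cell growth measured by CellTiter-Glo luminescence after a minimum 48 h, 37 C compound exposure with 20 nM CPT in Tdp1-knockout DT40 cells stably expressing hTDP1, seeded 400/well; qHTS titration format.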
# Numbers without * were called inactive; u = inconclusive; x = no result shown; [ ] = dose if it differs, or a comment. Rows were chosen to be rich in hits. Some 19% of all compounds tested hit in one or more screens of this group. Unless noted, the call rests on the fitted dose curve; in most records, active means well fitted curve in the direction sought with a large enough effect; inconclusive means small, poorly fitted or top-dose-only effect, or another doubt; inactive means no such curve, though single readings can be large; an effect the other way counts as inactive or inconclusive. Unless noted, on the % scale 0 is the no-effect control and ±100 the full control effect.
SMILES,IL-1B inflam inh,ELG1 DNA repair,HT1080 IDH1KD tx,TDP1 cell noCPT,HT1080-NT tox,TDP1 cell CPT
CCOC(=O)c1cnc(-n2nc(C)cc2C)nc1NC1CCCC1,24,u,u,1.3µM*,u,1.3µM*
COc1ccc(NC(=O)c2ccc3c(c2)S(=O)(=O)c2ccccc2C3=O)cc1,-1,x,21%,-6%,12%,-10%
COc1cc(/C(C)=N/N2CCN(c3ccccc3OC)CC2)ccc1O,0,0%,15%,9%,6%,-10%
O=C(Cc1cccc(C(F)(F)F)c1)NCc1cccnc1,0,-3%,0%,3%,0%,39%
CCCc1cc(=O)oc2c(C)c3c(cc12)CN(CCc1ccc(Cl)cc1)CO3,x,x,x,15µM*,x,6.5µM*
COc1ccc(NC(=O)CSc2n[nH]c(N)n2)c([N+](=O)[O-])c1,-19,1%,-5%,-4%,14%,-2%
COc1ccc(C(=O)/C(=C\c2ccco2)N2C=CC=CC2=C(C#N)C#N)cc1,-96*,u,2.9µM*,0.65µM*,u,0.65µM*
O=c1ccc(-c2ccc([N+](=O)[O-])cc2)nn1-c1ccccc1,-3,14%,18%,-8%,22%,-3%
CCOC(=O)N1CCN(C(=O)Cc2ccc(Cl)cc2)CC1,3,2%,0%,-12%,3%,0%
COC(=O)c1cccc(NC(=O)NC23CC4CC(CC(C4)C2)C3)c1,-1,u,u,u,-30%,u
Cc1ccc(-n2nc3c(N4CCC(C(=O)N5CCCCC5)CC4)nnc(C)c3c2C)cc1,x,x,x,23µM*,x,u
O=C(N/N=C/C(Br)=C/c1ccccc1)c1ccccc1F,-65*,u,u,23µM*,u,12µM*
CCOC(=O)c1cnc(SC)nc1Sc1cc(Cl)ccc1Cl,0,10%,15%,18µM*,17%,21µM*
CCOC(=O)C1(Cc2ccccc2)CCN(Cc2ccc3c(c2)OCCO3)CC1,18,-17%,2%,-17%,11%,0%
COCc1cn(CC(C)n2c(=O)c3ccccc3n2Cc2cc(C(C)C)no2)nn1 (stereo unspecified),8,x,9%,3%,5%,18%
COc1ccccc1C(O)(c1ccccc1)C(CN1CCOCC1)c1ccccc1 (stereo unspecified),2,u,-4%,u,-23%,u
COC(=O)[C@]12CCCCC=C1N(Cc1ccc(Cl)cc1Cl)C(=O)[C@H](CC(=O)NCCC(C)C)C2,u,x,u,21µM*,u,u
CC(C)c1ccc(NC2CCCN(C(=O)CSc3nncn3C)C2)cc1 (stereo unspecified),11,12%,-2%,-21%,0%,-3%
Cc1onc(-c2ccccc2)c1C(=O)c1c[nH]c(C(=O)NCc2ccccn2)c1,1,16µM*,-7%,u,-4%,-21%
CN(Cc1ccc(OC(F)F)cc1)C(=O)C1CCN(S(=O)(=O)c2ccc3c(c2)OCCO3)CC1,-2,7.3µM*,-6%,u,2%,u
COc1ccccc1NC(=O)CSc1nc(-c2cccc(Cl)c2)nc2c1Cc1c(CO)cnc(C)c1O2,x,x,x,-9%,x,2%
CCn1c(SCc2ccccc2C)nc(=O)c2c(C(=O)OC)cc(C3CC3)nc21,x,x,x,15µM*,x,12µM*
